Screening data (PubChem BioAssay)
LmPK inh: qHTS Assay for Inhibitors of Leishmania Mexicana Pyruvate Kinase (LmPK); Q27686; purified LmPK, Kinase-Glo ATP luminescence, 1 h; Potency, µM (doses to about 57.5 µM), for inactives: at the highest dose activity change, negative = inhibition, hits mostly inhibitors; 290,000 tested, 0.37% active; AID 1721, 2009; further: potency means the concentration at half of the fitted maximal effect; on the % scale 0 is the no-effect control and ±100 the full control effect
Target sequence (Q27686 whole entry, looked up): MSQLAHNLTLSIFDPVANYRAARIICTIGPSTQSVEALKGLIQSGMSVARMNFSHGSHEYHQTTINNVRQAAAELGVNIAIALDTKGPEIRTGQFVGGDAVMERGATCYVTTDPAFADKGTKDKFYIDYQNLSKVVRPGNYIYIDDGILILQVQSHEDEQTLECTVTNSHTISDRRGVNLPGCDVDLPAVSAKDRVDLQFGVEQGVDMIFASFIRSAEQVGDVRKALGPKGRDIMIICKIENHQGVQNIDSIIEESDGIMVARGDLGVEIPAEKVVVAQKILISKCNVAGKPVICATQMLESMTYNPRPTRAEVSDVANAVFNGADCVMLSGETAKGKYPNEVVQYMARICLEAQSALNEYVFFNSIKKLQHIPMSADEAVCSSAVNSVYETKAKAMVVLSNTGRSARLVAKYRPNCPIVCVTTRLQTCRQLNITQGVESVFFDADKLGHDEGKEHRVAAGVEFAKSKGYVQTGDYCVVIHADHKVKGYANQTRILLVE
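Screened at intermediate enzyme activity to detect both inhibitors and activators: LmPK at 0.1 nM, with a 0.5 nM enzyme column as activation reference. PEP 0.5 mM, ADP 0.1 mM; ATP detected by luminescence after 1 h.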
Shiga toxin inh: A qHTS for Small Molecule Inhibitors of Shiga Toxin; inhibition, % at 38.7 µM; AID 2315, 2010; Vero cells, Shiga toxin protein synthesis inhibition reporter; 290,000 tested, 9.2% active; in the data active means inhibition mostly above about 28%, no sharp cut-off; inactive means mostly below about 43%; further: 0% is about no effect
Pf growth 96h: Primary qHTS for delayed death inhibitors of the malarial parasite plastid, 96 hour incubation; P. falciparum luciferase reporter growth, 96 h; Potency, µM (series often up to 28.7 µM), for the others: at the highest dose activity change, negative = inhibition, usual class: inhibitors; 320,000 tested, 6.9% active; AID 504834, 2011; further: potency means the concentration at half of the fitted maximal effect; on the % scale 0 is the no-effect control and ±100 the full control effect
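P. falciparum expressing integrated firefly luciferase, in erythrocytes at 2% hematocrit, 0.05% parasitemia, incubated with compounds 96 h at 37 C, 5% CO2. Growth inhibition read as loss of luminescence; two-generation exposure targets delayed-death apicoplast inhibitors.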
Pf growth 48h: Primary qHTS for delayed death inhibitors of the malarial parasite plastid, 48 hour incubation. P. falciparum luciferase growth in erythrocytes, 48 h. Potency, µM (doses to about 28.7 µM), inactives show at the top dose activity change, negative = inhibition, hits mostly inhibitors. 310,000 tested, 5.9% active. AID 504832, 2011; further: potency means the concentration at half of the fitted maximal effect; on the % scale 0 is the no-effect control and ±100 the full control effect
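Erythrocytes infected with P. falciparum carrying an integrated firefly luciferase reporter (2% hematocrit, 0.1% parasitemia final) were exposed to compounds in RPMI 1640 with 0.5% Albumax at 37 C, 5% CO2. Growth inhibition was scored as reduced luminescence.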
Cycloheximide cs: Cycloheximide Counterscreen for Small Molecule Inhibitors of Shiga Toxin; cell reporter, cycloheximide protein synthesis inhibition counterscreen; max response, %; 300,000 tested, 12% active; in the data active means max response mostly above about 13%, no sharp cut-off; inactive means mostly below about 14%; further: read at 38.3 µM for the half of the compounds with a filed dose; 0% is about no effect
Numbers without * were called inactive; i = inactive; ? = inconclusive; . = no result given; ! = not confirmed by another sample; [ ] = remark or other dose. Hits are enriched below; roughly 22% of the tested compounds scored in any of these assays. Unless noted, the call rests on the fitted dose curve; in most records, active means well fitted inhibition curve with a large enough effect; inconclusive means small, poorly fitted or top-dose-only effect, or another doubt; inactive means no such curve, though single readings can be large or run the other way.

SMILES	LmPK inh	Shiga toxin inh	Pf growth 96h	Pf growth 48h	Cycloheximide cs
COC(=O)c1ccc(N)cc1O	-4.8%	2.6	10.4µM*	.	1.3
Clc1ccc(CN=C2Nc3ccccc3CS2)cc1	0.6%	64.1*	i	209.1%	33.7*
Cc1cccc(NC(=O)c2ccc(S(=O)(=O)N3CCC(C)CC3)cc2)n1	-4.2%	14.2	?	?	9.9
CCCCN1CNC(=S)N(c2ccccc2OCC)C1	-3.9%	-8.2	?	-12.3%	-2.5
COc1ccc(OCC2c3cc(OC)c(OC)cc3CCN2C(=O)C(C)C)cc1 (configuration not stated)	1.3%	-13.0	?	?	-5.4
COC(=O)CCC(=O)COc1ccc(OC)cc1C#N	-10.3%	40.3	260.3%	237.5%	22.9*
COc1ccc(CCN2C(=O)CC(N3CCN(S(=O)(=O)c4ccccc4)CC3)C2=O)cc1OC (configuration not stated)	-3.2%	-5.1	-29.7%	-30.6%[1.15 µM]	-2.3
Nc1nc(OCC2CCCCC2)c2[nH]cnc2n1	-6.4%	-0.3	?	?	0.9
COc1ccc(C)cc1S(=O)(=O)N1CCC(C(=O)NCCc2ccccc2)CC1	-1.2%	15.7	30.7%	4.5%	-2.9
Cc1c(F)c(N2CCNC(C)C2)cc2c1c(=O)c(C(=O)O)cn2C1CC1 (configuration not stated)	.	.	6.75µM*	-18.9%	.
COc1cc(N/C(N)=N/c2nc(C)cc(C)n2)c(OC)cc1Cl	6.2%	9.9	-8.4%	?	-1.9
Cc1cc(C)c(CSc2ncnc3nc[nH]c23)c(C)c1	-3.4%	-10.1	?	30.3%	-4.1
Fc1cccc(Cl)c1CSc1nnc2ccccn12	0.3%	91.0*	52.8%	98.1%	42.3*
Cc1ccc(C(=O)NC(=S)NCCCN2CCOCC2)cc1	-3.1%	50.4*	16.8%	32.6%	20.3
CC(NC(=O)c1ccc2c(c1)C(=O)N(Cc1cccnc1)C2=O)c1ccccc1 (configuration not stated)	-4.4%	-3.7	-24.5%	12.0%	-2.0
CC1(C)C(=O)OC(c2cccn2-c2cccc([N+](=O)[O-])c2)C2(CCCCC2)C1=O (configuration not stated)	0.5%	-6.0	-24.5%	13.1µM*	-1.5
COc1ccc(NC(=O)NCc2ccc3c(c2)OCO3)cc1	3.4%	6.6	22.1%	10.4%	2.4
CCCNC(=O)c1ccccc1NS(=O)(=O)c1ccc2c(c1)OCCO2	-2.3%	10.4	-15.9%	9.28µM*	1.0
O=[N+]([O-])c1cc(/C=N/N2CCCCC2)ccc1Cl	0.2%	72.1*	55.9%	51.0%	17.7*
COc1ccc(C2OC(=O)Cc3cc(OC)c(OC)cc32)cc1 (configuration not stated)	-0.2%	-8.7	4.4%	6.0%	-2.7
N#Cc1c(Cl)nc(Cl)c2c1CCN(Cc1ccccc1)C2	4.4%	-8.2	?	-16.0%	-3.0
CN1C(C(=O)NCc2ccc(OC(F)(F)F)cc2)CC2Cn3c(nc4cc5ccccc5cc43)C21 (configuration not stated)	3.3%	-2.6	-19.4%	9.1%	-2.9
CCn1cc(S(=O)(=O)NCCc2ccc(OC)c(OC)c2)cn1	4.1%	-3.2	85.6%	4.6%	-3.6
CCCC(O)(c1ccccc1)C(CN1CCOCC1)c1ccccc1 (configuration not stated)	-2.6%	2.3	?	.	-3.4
COc1cc(/C=C/C(=O)c2ccccc2O)cc(OC)c1OC	-0.7%	-12.6	7.2%	?	13.5
SMILES	LmPK inh	Shiga toxin inh	Pf growth 96h	Pf growth 48h	Cycloheximide cs
Cc1cccc2cc(CN(CC3CCCO3)C(=O)NC3CCCCC3)c(=O)[nH]c12 (configuration not stated)	0.7%	-8.1	.	?	2.7
O=C(CN1C(=O)N/C(=C\c2ccccc2OCc2ccc(C(=O)O)cc2)C1=O)Nc1ccc(F)cc1	7.8%	-6.1	5.22µM*	8.3%	-0.5
CC(C)(C)C(=O)COC(=O)c1ccc2c(c1)C(=O)N(Cc1ccco1)C2=O	1.8%	4.8	12.1%	0.6%	-5.9
Cc1ccnc(NC(=O)C23CC4CC(CC(C4)C2)C3)c1	-0.2%	27.3	5.0%	?	12.3*
COC(=O)c1cc(S(=O)(=O)NCCN2CCOCC2)cn1C	-3.1%	-3.2	?	-9.3%	-1.4
COCCCN1C(=O)c2ccc(C(=O)NCCc3ccccc3)cc2C1=O	-6.9%	94.7*	41.2%	37.5%	45.2*
CC(=O)N1C(=O)/C(=C2\SC(=S)N(NS(=O)(=O)c3ccc(C)cc3)C2=O)c2ccccc21	1.5%	-21.3	81.8%	5.9%	-1.4
Clc1ccc(-c2csc(N/N=C/c3ccco3)n2)cc1	1.8%	79.3*	?	?	37.7*
O=S(=O)(Nc1cccc(-n2cnnn2)c1)c1ccc(Cl)nc1	10.6%	44.7	26.3%	5.5%	-2.3
Cc1nc(SCC(=O)O)c(C#N)c(C)c1CC(=O)c1ccccc1	0.9%	-9.3	?	14.8%	-6.0
Cc1cc(C)n(/N=C/c2c[nH]c3ccccc23)c(=O)c1	6.6%	-10.7	18.0%	37.6%	-1.5
CCc1ccc(/C=N/n2c(COc3ccccc3)n[nH]c2=S)cc1	3.6%	-16.2	6.0%	7.7%	-3.8
O=C(NCc1ccncc1)c1ccc(N2CCCC2)c([N+](=O)[O-])c1	-1.8%	-6.2	-17.3%	17.0%	-0.4
CN1CCN(S(=O)(=O)c2ccc3c(c2)oc(=O)n3C)CC1	-9.0%	-12.9	?	8.2%	-1.9
N#C/C(=C/c1ccc(N2CCCC2)c([N+](=O)[O-])c1)c1nc2ccccc2[nH]1	-3.3%	65.1*	48.6%	?	41.6*
CCN(CC)C(=O)c1ccc2nc3ccccc3nc2c1	-0.1%	64.7*	64.4%	59.5%	29.9*
CC1=C(C(=O)OCCBr)C(c2cccc3ccccc23)NC(=O)N1 (configuration not stated)	-2.9%	2.8	?	.	-2.7
CN(C)S(=O)(=O)c1ccc(-c2csc(N/N=C/c3ccco3)n2)cc1	2.1%	29.1	-22.1%	?	19.4
O=C(NCc1cccc(F)c1)c1ccc2nc(N3CCOCC3)sc2c1	0.3%	16.0	-11.3%	-17.9%	9.9
CC(=O)c1ccc(NC(=O)Nc2cccnc2)cc1	-6.9%	23.3	-89.0%	-27.0%	27.9*
O=C(COc1ccccc1)N/N=C/c1ccc(O[C@@H]2O[C@H](CO)[C@@H](O)[C@H](O)[C@H]2O)cc1	-1.1%	20.3	21.1%	-1.5%	-1.6
Nc1nnc(-c2ccccc2[N+](=O)[O-])o1	-12.3%	-8.9	-22.0%	-2.5%	-1.5
